Results on 30 molecules are retold here after PubChem BioAssay (NCATS).

For experiment [1], the target named is Glutathione peroxidase 1 (Homo sapiens) (UniProt P07203). The experiment in a line: Primary qHTS Assay for Inhibitors of Recombinant Selenoprotein Glutathione Peroxidase 1 (GPX1) (AID 1845191). Also: nearly all actives have a fitted effect of over 65% in size. Also: potency is read from the fitted curve at half-maximal effect. A digest of the protocol:
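NADPH consumption tracked by fluorescence at 340/450 nm between t=0 and t=15 min, room temperature. Final mix: 10 nM GPX1, 100 nM glutathione reductase, 1 mM GSH, 0.5 mM NADPH, 0.5 mM cumene hydroperoxide, 0.01% BSA; 30 min compound–enzyme preincubation.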

Experiment [2] addresses Phospholipid hydroperoxide glutathione peroxidase GPX4 (Homo sapiens) (UniProt P36969). Description: Primary qHTS Assay for Inhibitors of Recombinant Selenoprotein Glutathione Peroxidase 4 (GPX4) (AID 1845192). Also: nearly all actives have a fitted effect of over 65% in size. Also: potency is read from the fitted curve at half-maximal effect. As to activity change, negative = inhibition: series mostly up to about 50 µM; % is scaled to controls: 0 for no effect and ±100 for the full control effect. A digest of the protocol:
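NADPH consumption followed by fluorescence at 340/450 nm, t=0 and after 15 min at room temperature. Reaction started with cumene hydroperoxide (0.5 mM final) after 30 min compound–GPX4 preincubation; final 200 nM GPX4, 100 nM GR, 1 mM GSH, 0.5 mM NADPH.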
(In qHTS, concentration-response curves come from the screen itself.)

Experiment [3] deals with Luciferin 4-monooxygenase (Photinus pyralis) (UniProt P08659). The experiment in a line: Primary firefly luciferase (FLuc) qHTS assay for identification of artifact compounds. (AID 1845220). Also: nearly all actives have a fitted effect of over 60% in size. Also: potency is read from the fitted curve at half-maximal effect.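 As to activity change, negative = inhibition: series mostly up to about 54 µM; plate controls were DMSO vehicle for no effect and no enzyme for full effect.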 In a few lines: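 FLuc 10 nM; luciferin 10 uM; ATP 10 uM; Tris-acetate pH 7.6, Mg-acetate 10 mM; 15 min RT preincubation; 5 min reaction; luminescence.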
Experiment [4] can be described thus: NCATS anti-infectives library activity on the primary C. elegans qHTS viability assay (AID 1745855; calls by dose curve; also: potency is read from the fitted curve at half-maximal effect). As to conditions: C. elegans worm area imaging, day 7. In a few lines:
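Titration-based screen in worms: eggs hatched overnight in M9, L1 larvae fed TOP10 capsules in S medium with compound, incubated 21 °C for 7 days; fluorescent objects gated by size and intensity at days 0, 3 and 7.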

Experiment [5] is described as follows: Primary fluorescence-based thiol-reactive (MSTI) qHTS assay for identification of artifact compounds. (AID 1845221).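 Also: series mostly up to about 54 µM; thiol-reactive compounds lower the probe fluorescence signal; nearly all actives have a fitted effect of over 65% in size.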 In a few lines:
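Reactivity toward the thiol probe MSTI (4 uM) is scored by fluorescence at Ex/Em 525/598 nm after 1 h at room temperature. Acetyl-MSTI and MSTI define the activity scale.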

Experiment [6] can be described thus: Viability counterscreen for antagonist of constitutive androstane receptor (CAR) against the NCATS DSHEA and TCM libraries (AID 1794837).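 Also: compound exposure lasted 24 h before viability reading; 0% is about no effect.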 In a few lines:
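Viability was measured by CellTiter-Fluor fluorescence (405/540 nm, 1 hr) in HepG2-CYP2B6-hCAR cells. Cells were co-treated 24 hr with 48 uM CITCO (final), antagonist mode, and test substances.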
On the technique in general: A counterscreen serves to expose hits that act by an unwanted route or on another target.

Experiment [7] can be described thus: Viability counterscreen for agonist of constitutive androstane receptor (CAR) against the NCATS DSHEA and TCM libraries (AID 1794838).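 Also: cells exposed to compound for 24 h; 0% is about no effect.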 A digest of the protocol: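 Cell viability, from CellTiter-Fluor fluorescence (405/540 nm), was scored after a 24 h, 37C exposure of HepG2 cells carrying CYP2B6 reporter and hCAR to test substances in presence of 0.75 uM PK11195.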

Experiment [8] deals with Nuclear receptor subfamily 1 group I member 3 (Homo sapiens) (UniProt Q14994). The experiment in a line: Primary qHTS for agonist of constitutive androstane receptor (CAR) against the NCATS DSHEA and TCM libraries (AID 1794839).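 Also: HepG2 cells expressing human CAR with a CYP2B6 reporter plus PK11195 antagonist; luciferase reporter luminescence read with ONE-Glo; 0% is about no effect.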 In a few lines:
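Agonist mode in presence of hCAR antagonist PK11195 (0.75 µM final): test substances, 24 h, 37 °C, on HepG2-CYP2B6-hCAR cells. Same-well readouts: fluorescence viability, then ONE-Glo luminescence; CITCO as reference agonist.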

Experiment [9] is described as follows: HepG2 viability counterscreen (readout 2: ATP content) against the NCATS DSHEA and TCM libraries (AID 1794840).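 Also: HepG2 cells exposed to substances for about 24 h; 0% is about no effect.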 In a few lines: (§1)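 Readout 1: cellular protease activity, GF-AFC substrate (25 uM final, 30 min, fluorescence 380/510 nm). Readout 2: ATP content by CellTiter-Glo luminescence after 30 min at RT. Both follow ~24 h exposure of HepG2 cells (1,000/well) to substances.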

Experiment [10] in a line: HepG2 viability counterscreen (readout 1: protease activity) against the NCATS DSHEA and TCM libraries (AID 1794841).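 Also: cells exposed to compounds for about 24 h before the protease read; 0% is about no effect.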 In a few lines:
as §1

“And” between values parts separate entries of the source, which are not always exact repeats. Equal entries are not always repeated. Results filed as inconclusive are left out. Some structures have more than one record in an assay (separate samples or runs), and their calls can disagree. The source made the active and inactive calls. Unless noted, calls follow the shape of the dose curve; as a rule, active = well fitted curve in the direction sought with a large enough effect; inconclusive = small, poorly fitted or top-dose-only effect, or another doubt; inactive = no such curve, though single readings can be large; an effect the other way counts as inactive or inconclusive. *1 amine or outer side, *2 acyl side, *3 side chain or, on linkers, in order; H or OH if unused. Where a SMILES comes first, the peptide text is derived from it. Bridges are numbered along the chain shown (N, C = ends). [ ]: non-standard residue; d: D form. The star is where a group is joined. ξ: configuration not given here. ξhTyr(3S-OH,4S-OH,3'-OSO3H) = NC(C(=O)O)[C@H](O)[C@@H](O)c1ccc(O)c(OS(=O)(=O)O)c1; Orn(4R-OH,5R-OH) = O=C([C@H](C[C@@H](O)[C@@H](O)N[*:3])N[*:1])[*:2]; X2 = CCCCCOc1ccc(-c2cc(-c3ccc(C(=O)*)cc3)no2)cc1; X3 = C[C@H]1CN([*:1])C(C(=O)[*:2])[C@H]1O; ξGln(3R-OH) = NC(=O)C[C@@H](O)C(N)C(=O)O; ξPro(4R-OH) = O=C(O)C1C[C@@H](O)CN1; ξThr(3R) = C[C@@H](O)C(N)C(=O)O

Sequence of Glutathione peroxidase 1 (Homo sapiens) (P07203 whole entry, looked up): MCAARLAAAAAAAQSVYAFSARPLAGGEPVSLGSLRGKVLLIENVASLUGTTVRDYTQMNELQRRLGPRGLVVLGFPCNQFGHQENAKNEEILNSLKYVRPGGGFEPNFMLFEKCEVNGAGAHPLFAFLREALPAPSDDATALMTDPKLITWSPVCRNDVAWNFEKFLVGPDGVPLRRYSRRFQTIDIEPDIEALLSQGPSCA
Sequence of Phospholipid hydroperoxide glutathione peroxidase GPX4 (Homo sapiens) (P36969 whole entry, looked up): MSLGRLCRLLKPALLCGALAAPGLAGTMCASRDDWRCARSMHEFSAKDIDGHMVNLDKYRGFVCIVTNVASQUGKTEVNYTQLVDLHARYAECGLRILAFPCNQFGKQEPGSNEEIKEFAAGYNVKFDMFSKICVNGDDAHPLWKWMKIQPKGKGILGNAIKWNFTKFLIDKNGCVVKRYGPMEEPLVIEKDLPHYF
Sequence of Nuclear receptor subfamily 1 group I member 3 (Homo sapiens) (Q14994 whole entry, looked up): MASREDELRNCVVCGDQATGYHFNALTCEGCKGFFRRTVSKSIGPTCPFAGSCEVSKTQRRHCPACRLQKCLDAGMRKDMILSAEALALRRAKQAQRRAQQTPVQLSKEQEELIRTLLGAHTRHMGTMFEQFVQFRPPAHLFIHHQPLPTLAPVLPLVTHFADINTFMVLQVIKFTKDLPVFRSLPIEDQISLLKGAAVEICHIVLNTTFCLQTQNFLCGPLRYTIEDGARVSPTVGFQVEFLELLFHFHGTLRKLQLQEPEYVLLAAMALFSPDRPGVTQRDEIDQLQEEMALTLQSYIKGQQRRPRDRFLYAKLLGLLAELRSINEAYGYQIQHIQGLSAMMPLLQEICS

In the case of `Cc1ncc([N+](=O)[O-])n1C[C@H](O)CN1CCOCC1`, the Potency result in experiment [1], in experiment [2] and in experiment [3] was “inactive” each time.

With `CCOC(=O)c1ccc(NC2CCCCC2)c(N)c1`, the Potency result in [1] and in experiment [2] was “inactive” throughout.

In the case of `COC(=O)[C@@H](NC(=O)[C@H](CC(C)C)NC(=O)N(Cc1ccccc1)C[C@@H](O)[C@H](Cc1ccccc1)NC(=O)OC(C)(C)C)C(C)C`, in [1], the Potency result is “inactive”.

As to `Cc1c(Cc2ccc3ccccc3n2)c2cc(F)ccc2n1CC(=O)O`, the Potency entry in [1] and in [2] was “inactive” throughout.

On to `CC(C)CC(c1c(O)c(C=O)c(O)c(C=O)c1O)C1CCC(C)(O)C2CC(C(C)(C)O)CCC12C` (stereo not drawn), for which the Potency result in experiment [1], in [2] and in experiment [3] was “inactive” in each case.

In the case of `C/C=C(\C)C(=O)OC[C@H]1O[C@@H](O[C@H]2[C@@H](O[C@H]3O[C@H](COC(=O)/C(C)=C/C)[C@@H](O)[C@H](O)[C@H]3O[C@@H]3O[C@H](CO)[C@@H](O)[C@H](OC(=O)/C(C)=C/C)[C@H]3O)O[C@H](COC(=O)/C(C)=C/C)[C@@H](O)[C@@H]2O)[C@H](O)[C@@H](O)[C@@H]1O`, the Potency result in experiment [1] and in experiment [2] was “inactive” throughout. For the same molecule, in experiment [3], the activity change, negative = inhibition is 2.77% [at 11.6 µM] (inactive).

Consider `CCCCCOc1ccc(-c2cc(-c3ccc(C(=O)N[C@H]4C[C@@H](O)[C@@H](O)NC(=O)C5[C@@H](O)[C@@H](C)CN5C(=O)C([C@H](O)CC(N)=O)NC(=O)C([C@H](O)[C@@H](O)c5ccc(O)c(OS(=O)(=O)O)c5)NC(=O)C5C[C@@H](O)CN5C(=O)C([C@@H](C)O)NC4=O)cc3)no2)cc1` (stereo partly drawn) (X2-[Orn(4R-OH,5R-OH)][ξThr(3R)][ξPro(4R-OH)][ξhTyr(3S-OH,4S-OH,3'-OSO3H)][ξGln(3R-OH)][X3]; lactam 1-C), for which the Potency entry in experiment [1] and in experiment [3] was “inactive” throughout. Also, the Potency entry in [2] was “inactive and 2 µM (active)”.

Consider `C[C@H](/C=C/[C@@]1(O)[C@H](C)CC(=O)CC1(C)C)O[C@@H]1O[C@H](CO[C@@H]2OC[C@@H](O)[C@H](O)[C@H]2O)[C@@H](O)[C@H](O)[C@H]1O`, for which the Potency result in experiment [1], in experiment [2] and in [3] was “inactive” each time.

Take `O=C1OC(c2ccc(O)cc2)C(O)=C1Cc1ccccc1` (stereo not drawn): the Potency entry in [1] and in [2] was “inactive” throughout.

In the case of `O=C(CC1CC(c2ccc(F)cc2F)=NO1)N1CCOCC1` (stereo not drawn), the Potency result in experiment [1] and in experiment [2] was “inactive” throughout. The Potency in experiment [3] is 2.13 µM (active).

As to `COc1ccc(-c2ccn(CC[C@](C)(C(=O)NO)S(C)(=O)=O)c(=O)c2)c(F)c1`, the Potency entry in experiment [1] and in experiment [2] was “inactive” in each case.

On to `Oc1ccc(CC2NCCc3cc(O)c(O)cc32)cc1` (stereo not drawn), for which the Potency result in experiment [1] and in experiment [2] was “inactive” throughout.

For `CC(C)[C@](O)(c1ccc2cc(OC(F)F)c(OC(F)F)cc2c1)c1cn[nH]n1`, the Potency result in experiment [1] and in experiment [2] was “inactive” throughout.

`CN1CCc2cc(Cl)c(O)cc2[C@@H](c2cccc3c2OCC3)C1`: the Potency entry in experiment [1], in experiment [2] and in experiment [3] was “inactive” in each case.

On to `COc1cc([C@@H](O[C@@H]2O[C@H](CO)[C@@H](O)[C@H](O)[C@H]2O)[C@@H]2CO[C@H](c3ccc(O)c(OC)c3)[C@H]2CO)ccc1O`, for which the Potency entry in [1] and in [2] was “inactive” throughout.

As for `Cc1ccccc1-n1nc(-c2c(-c3ccc(F)cc3)nn3c2NC[C@@H](CO)C3)ccc1=O`, the Potency entry in experiment [1] and in experiment [2] was “inactive” each time.

As to `O=C(O)/C=C/c1ccc(O[C@@H]2O[C@H](CO)[C@@H](O)[C@H](O)[C@H]2O)cc1`, the Potency entry in experiment [1], in [2] and in experiment [3] was “inactive” in each case.

For the molecule `CC1=C(CC/C(C)=C/C(=O)O)[C@@]2(C)CCCC(C)(C)C2CC1=O` (stereo partly drawn), the Potency result in [1], in experiment [2] and in [3] was “inactive” in each case.

Turning to `CC1=CC2=C(C)C(=O)[C@](C)(O)[C@H](O)C2=CO1`, the Potency entry in experiment [1] and in experiment [2] was “inactive” throughout.

Take `COC(=O)c1cc(OC)cc(OC)c1C(=O)c1c(OC)cc2c(c1O)C1CCC(O)C(C)(O2)O1` (stereo not drawn): the Potency result in [1] and in [2] was “inactive” each time.

On to `CC1CC(=O)[C@]2(O)C(C(=O)OCCc3ccc(O)cc3)=CO[C@@H](O[C@@H]3O[C@H](CO)[C@@H](O)[C@H](O)[C@H]3O)[C@H]12` (stereo partly drawn), for which the Potency entry in experiment [1], in [2] and in experiment [3] was “inactive” throughout.

Consider `C[C@@H]1O[C@@H](OC(=O)Cc2ccccc2)[C@H](O)[C@H](O)[C@H]1O`, for which the Potency result in [1] and in experiment [2] was “inactive” throughout.

Consider `C/C(=C\C(=O)C(C)C1CCC2C3=C(CCC21C)C1(C)CCC(=O)C(C)(C)C1(O)CC3)C(C)(C)O` (stereo not drawn), for which the Potency entry in experiment [1], in [2] and in experiment [3] was “inactive” throughout.

On to `Cc1noc2c1-c1ccccc1C(c1ccc(Cl)cc1)=N[C@H]2CC(N)=O`, for which the Potency in experiment [4] is 5.15 µM (active). Further, the Potency result in [1], in experiment [2], in experiment [3] and in experiment [5] was “inactive” throughout.

For the molecule `CC(=O)O[C@@H]1C[C@@H](C)[C@](O)(CCC2=CC(=O)OC2)[C@@]2(C)CCCC(C)(C)C12` (stereo partly drawn), the molecule was classed as inactive in [6], in [7], in experiment [8], in [9] and in [10]. Besides, the Potency result in experiment [1], in experiment [2], in [3] and in [5] was “inactive” each time.

As to `CN1CCN(C2=Nc3ccccc3Nc3ccc(O)cc32)CC1`, the Potency entry in [1] and in experiment [2] was “inactive” in each case.

As for `COC(=O)[C@H](c1ccccc1Cl)N1CCC2SC(=O)C=C2C1` (stereo partly drawn), in [1], the Potency is 8.06 µM (active). The Potency entry in [2] is “inactive”.

As for `COC(=O)C1=CO[C@@H](O[C@@H]2O[C@H](CO)[C@@H](O)[C@H](O)[C@H]2O)[C@@H]2[C@@H](C)[C@@H](OC(=O)/C=C/c3ccccc3)[C@@H](O)[C@H]12`, the Potency entry in experiment [1], in experiment [2] and in experiment [3] was “inactive” throughout.

`COC(=O)C1=COC(OC2OC(CO)C(O)C(O)C2O)C2C(C)CC(=O)C12O` (stereo not drawn): the Potency entry in experiment [1], in [2] and in experiment [3] was “inactive” each time.

As to `O=C(O)Cc1cn([C@@H]2OC[C@@H](O[C@@H]3O[C@H](CO)[C@@H](O)[C@H](O)[C@H]3O)[C@H](O)[C@H]2O[C@@H]2O[C@H](CO)[C@@H](O)[C@H](O)[C@H]2O)c2ccccc12`, the Potency result in experiment [1], in experiment [2] and in experiment [3] was “inactive” each time.
